Results on 17 compounds are retold here after article PMC5540273 (PLoS ONE, 2017).

What all share (settings): concentration: 1 μM, replicates: in singlicate; n = 1
Experiment [1] deals with FGR.
In experiment [2] the test system is FLT1.
The subject of experiment [3] is FLT3-autoinhibited.
For experiment [4], the system named is FLT3.
Experiment [5] concerns FLT4.
In experiment [6] the test system is FRK.
Experiment [7] concerns FYN.
Experiment [8] relates to GAK.
Experiment [9] relates to T1, GCN2(Kin.Dom.2,S808G).
T1 construct: gene EIF2AK4

Experiment [10] concerns GRK1.
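Note: KINOMEscan kinase panel screen.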

`CCC(=O)c1c(-c2ccccc2)c2cc(Cl)ccc2c(=O)n1Cc1ccc(C(=O)O)cc1`: the “%Inh” value in experiment [1] is listed as 0%; in [2], 0%; in experiment [3], 4%; in experiment [4], 0%; in experiment [5], 0%; in [6] it was 0%. Moreover, the “%Inh” value came to 0% in [7], 0% in [8], 12% in experiment [9] and 0% in experiment [10].
Regarding `Cc1cccc(-c2nc(Nc3ccc4c(cnn4C)c3)c3ccccc3n2)n1` [GW876731], the “%Inh” value was found to be 0% in experiment [1]; 0% in experiment [2]; 0% in [3]; 9% in experiment [4]; 0% in [5]; 13% in experiment [6]. Further, the “%Inh” value turned out to be 9% in experiment [7], 19% in [8], 12% in experiment [9] and 1% in experiment [10].
Turning to `CN(C)c1cc(-c2ccc3c(N)n[nH]c3c2)nc(N)n1` [GSK2219329], the “%Inh” value in [1] is 19%; in experiment [2] it was 20%; in [3], 0%; in [4], 0%; in [5] it was 19%; in experiment [6] it was 0%. Moreover, the “%Inh” value in [7] is listed as 11%; in [8], 0%; in experiment [9], 0%; in [10] it was 0%.
Take `Cl.NS(=O)(=O)c1cccc(Nc2cc(-c3ccc(F)cc3)n[nH]2)c1` [GW824645]: the “%Inh” value in [1] was determined as 0%; in experiment [2] it was 0%; in experiment [3] it was 77%; in experiment [4], 88%; in experiment [5], 0%; in [6] it was 0%. The “%Inh” value in [7] worked out at 0%; in [8], 0%; in experiment [9] it was 0%; in experiment [10], 23%.
For `Cl.c1ccc(Cn2cnc3cc(Nc4ncnc5ccccc45)ccc32)cc1` [GW272142], the “%Inh” value in [1] is given as 23%; in [2], 16%; in experiment [3], 0%; in experiment [4], 0%; in experiment [5], 3%; in [6], 0%. In addition, the “%Inh” value in experiment [7] was found to be 10%; in experiment [8] it was 0%; in experiment [9] it was 0%; in experiment [10], 0%.
As to `COc1cccc(C2=C(N(C)c3ccccc3)C(=O)NC2=O)c1` [SB-334865], the “%Inh” value came out at 13% in experiment [1]; 16% in experiment [2]; 0% in experiment [3]; 0% in experiment [4]; 0% in experiment [5]; 5% in experiment [6]. The “%Inh” value in [7] turned out to be 13%; in experiment [8], 0%; in experiment [9], 0%; in experiment [10], 5%.
Take `COc1cc(Nc2nccc(N3CCC(NC(=O)C(C)c4ccc(Cl)cc4)C3)n2)cc(OC)c1OC` (centres unmarked) [GSK1379757]: the “%Inh” value in experiment [1] is 26%; in [2], 40%; in experiment [3] it was 0%; in [4] it was 25%; in experiment [5] it was 7%; in experiment [6], 0%. The “%Inh” value in experiment [7], in experiment [8], in experiment [9] and in experiment [10] was 0% each time.
Take `C[C@@H]1CC[C@H](C(=O)NC2CCCCC2)CN1c1cc(-c2ccc3c(N)n[nH]c3c2)nc(N)n1` [GSK2291363]: the “%Inh” value was 27% in experiment [1]; 35% in experiment [2]; 9% in [3]; 9% in [4]; 14% in experiment [5]; 19% in [6]. For the same compound, the “%Inh” value in [7] was 21%; in experiment [8] it was 17%; in experiment [9] it was 0%; in experiment [10], 0%.
For the compound `Cc1ccccc1COc1cc(-n2cnc3cc(Cl)ccc32)sc1C(N)=O` [GW813349], the “%Inh” value in experiment [1] came out at 9%; in [2] it was 5%; in [3], 3%; in [4] it was 8%; in [5] it was 10%; in experiment [6] it was 0%. For the same compound, the “%Inh” value in [7] turned out to be 0%; in [8] it was 1%; in experiment [9] it was 0%; in [10] it was 13%.
In the case of `Cn1c(=O)c(F)c(Nc2ccc(I)cc2F)c2c(=O)n(OC[C@H](O)CO)cnc21`, the “%Inh” value in experiment [1] is on record as 32%; in experiment [2] it was 0%; in experiment [3] it was 0%; in [4] it was 0%; in experiment [5] it was 10%; in [6], 0%. Besides, the “%Inh” value in experiment [7] is given as 14%; in experiment [8], 11%; in experiment [9], 0%; in [10], 9%.
On to `COc1ccc(Nc2nccc(N3CCC(NS(=O)(=O)c4ccc(NC(C)=O)cc4)C3)n2)cc1` (centres unmarked) [GSK1379729], for which the “%Inh” value is reported as 26% in [1]; 26% in experiment [2]; 27% in experiment [3]; 29% in experiment [4]; 26% in experiment [5]; 16% in experiment [6]. In addition, the “%Inh” value is 15% in experiment [7], 9% in experiment [8], 14% in experiment [9] and 9% in [10].
As for `O=C1NC(=O)C(c2ccccc2)=C1Nc1cccc(O)c1` [SB-390534], the “%Inh” value in [1] was determined as 0%; in experiment [2], 2%; in [3], 5%; in experiment [4], 26%; in experiment [5], 0%; in experiment [6], 0%. Also, the “%Inh” value stood at 0% in experiment [7], 11% in experiment [8], 0% in [9] and 13% in experiment [10].
Consider `Cc1nn2c(=O)cc(N3CCOCC3)nc2n1Cc1cccc(Cl)c1Cl` [GSK2342769], for which the “%Inh” value in experiment [1] was found to be 24%; in experiment [2], 27%; in [3], 9%; in experiment [4], 0%; in experiment [5] it was 34%; in [6], 0%. The “%Inh” value in experiment [7] is on record as 0%; in experiment [8] it was 1%; in experiment [9] it was 3%; in experiment [10] it was 3%.
For the compound `O=C(NCc1cccs1)c1cc(C(=O)c2c(Cl)cccc2Cl)c[nH]1` [GW823670], the “%Inh” value was found to be 7% in experiment [1]; 2% in experiment [2]; 0% in experiment [3]; 2% in experiment [4]; 2% in experiment [5]; 0% in [6]. In addition, the “%Inh” value in experiment [7] is recorded as 0%; in [8], 0%; in experiment [9], 8%; in experiment [10] it was 0%.
For the compound `COc1cc2nccc(Nc3cccc(Oc4ccccc4)c3)c2cc1OC.Cl` [GW284543], the “%Inh” value in experiment [1] is reported as 25%; in experiment [2], 24%; in experiment [3], 10%; in experiment [4], 6%; in experiment [5], 38%; in experiment [6], 0%. For the same compound, the “%Inh” value in experiment [7] is 36%; in experiment [8] it was 0%; in experiment [9] it was 0%; in [10], 0%.
Turning to `CCn1c(-c2ccoc2)nc2cnccc21` [SB-733887], the “%Inh” value in [1] came to 10%; in experiment [2] it was 9%; in [3], 65%; in experiment [4], 0%; in experiment [5], 10%; in [6], 0%. For the same compound, the “%Inh” value in experiment [7] is 47%; in experiment [8], 0%; in [9] it was 0%; in [10], 0%.
Turning to `Nc1nc(-c2ccccc2F)c(-c2ccnc3ccccc23)s1` [GW560459], the “%Inh” value in experiment [1] was 7%; in [2] it was 30%; in [3], 0%; in [4] it was 25%; in experiment [5], 0%; in experiment [6], 0%. For the same compound, the “%Inh” value in experiment [7] is reported as 39%; in [8] it was 79%; in experiment [9] it was 6%; in experiment [10], 0%.
